Data published in PubChem BioAssay (NCATS).
“And” between values parts separate entries of the source, which are not always exact repeats. Identical values can stand only once. Inconclusive results are not listed. Where a call stands in place of a potency, no number is given. More than one record can exist for a structure, and the calls need not agree. The source made the active and inactive calls. Unless noted, calls come from the whole dose curve; as a rule, active = well fitted curve in the direction sought with a large enough effect; inconclusive = small, poorly fitted or top-dose-only effect, or another doubt; inactive = no such curve, though single readings can be large; an effect the other way counts as inactive or inconclusive.

Experiments:
[1] = AP1 Signaling Pathway (AID 357; active = well fitted curve in either direction with a large enough effect, not every such curve was filed as active); details: ME-180 AP-1-bla reporter, EGF-induced, beta-lactamase ratio, 5 h; at 38 µM (top of the series)
In short: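 ME-180 cells with beta-lactamase reporter under AP-1 response element, stimulated with EC50 EGF; compounds tested in titration series, 5 h at 37 °C. CCF4 substrate added 2.5 h at room temperature; 460/530 nm emission ratio gave %activity and AC50.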

[2] = molecular target: Cytochrome P450 1A2 (Homo sapiens) (UniProt P05177); assay: p450-cyp1a2 (AID 410; calls by dose curve; note: potency is the fitted concentration of half-maximal effect)
In short: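 Inhibition was calculated relative to 57 uM furafylline (full inhibition). The reaction used human CYP1A2 at 20nM with Luciferin-ME at its Km, 100uM, driven by an NADPH-regenerating system for 60 min at room temperature.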

[3] = NFAT Signaling Pathway (AID 444; active = well fitted curve in either direction with a large enough effect, not every such curve was filed as active;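 note: carbachol stimulus at about its EC50 of 1 µM final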); details: Jurkat NFAT-bla M1, carbachol, beta-lactamase ratio, 5 h; at 38 µM (top of the series)
In short: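 Jurkat cells carrying an NFAT-driven β-lactamase reporter and co-transfected muscarinic M1 receptor were treated with compound plus carbachol (1 uM final, an EC50 level) for 5 h at 37 °C. CCF4 loading followed for 1 h at RT; 460/530 nm ratio gave %activity.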

[4] = molecular target: Glucocorticoid receptor (Homo sapiens) (UniProt P04150); assay: GR-GFP Redistribution (AID 450;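 active = compounds whose dose series gives a full or clear partial fitted curve of increased nuclear translocation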; note: potency is the fitted concentration of half-maximal effect); details: U2OS GR-GFP nuclear translocation, laser cytometry, 2 h
[5] = molecular target: Glucocorticoid receptor (Homo sapiens) (UniProt P04150); assay: GR-EFC Redistribution (AID 451; calls by dose curve; note: potency is the fitted concentration of half-maximal effect); details: CHO-K1 GR-EFC translocation, beta-gal luminescence, 2 h
In short: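 CHO-K1 cells stably expressing nuclear-localized β-gal enzyme acceptor and GR fused C-terminally to the enzyme donor fragment; ligand-driven nuclear translocation restores β-gal by complementation. Compounds titrated up to 46 uM final, 2 h at 37 °C; luminescence read.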

[6] = molecular target: Mitogen-activated protein kinase 10 (Mus musculus) (UniProt Q61831); assay: JNK3 AlphaScreen Assay (AID 530; active = well fitted curve in either direction with a large enough effect, not every such curve was filed as active;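 note: kinase came from lysate of stimulated human HepG2 cells; signal reports phosphorylation of biotinylated GST-cJun 1-79 at Ser73 with 10 µM ATP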)
In short: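 JNK3 came from HepG2 lysates pre-activated with IL-1beta and TNF-alpha and phosphorylated biotinylated GST-cJun (1-79) at 10 uM ATP, pH 7.6, room temperature. Compounds were titrated. AlphaScreen signal used anti-phospho-cJun (Ser73) antibody.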

[7] = molecular target: Guanine nucleotide-binding protein G(i) subunit alpha-1 (Homo sapiens) (UniProt P63096); assay: qHTS Assay for Inhibitors of RGS12 GoLoco Motif Activity (Green Fluorophore) (AID 879);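 note: negative values mean loss of peptide binding seen as reduced polarization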
In short: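 Fluorescence polarization assay: 50 nM Gαi1 with 10 nM FITC-labeled RGS12 GoLoco peptide in 10 mM Tris pH 7.5, 150 mM NaCl, 0.1 mM GDP, 0.05% NP40, 10 min at room temperature with compound.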

[8] = molecular target: Cytochrome P450 2C9 (Homo sapiens) (UniProt P11712); assay: qHTS Assay for Inhibitors and Substrates of Cytochrome P450 2C9 (AID 883); note: nearly all actives have a fitted effect of over 60% in size
In short: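 A luminogenic readout tracked human CYP2C9 (10nM) converting deoxyluciferin (100uM, at KM) in 25mM KPO4 during 60 min at 37C with regenerated NADPH. Values normalized to 57uM sulphaphenazole as complete inhibition.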

[9] = molecular target: Cytochrome P450 3A4 (Homo sapiens) (UniProt P08684); assay: qHTS Assay for Activators of Cytochrome P450 3A4 (AID 885); note: nearly all actives have a fitted effect of over 65% in size
In short: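 20nM CYP3A4 + 25uM Luciferin-PPXE (=KM), 200mM KPO4; cpd 10 min RT; NADPH regen, 60 min RT; stop w/ detection buffer, 20 min; luminescence. Normalized to 57 uM ketoconazole.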

[10] = molecular target: Cytochrome P450 2D6 (Homo sapiens) (UniProt P10635); assay: qHTS Assay for Inhibitors and Substrates of Cytochrome P450 2D6 (AID 891);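 note: luciferin methyl ether substrate demethylated by CYP2D6 with NADPH regeneration; nearly all actives have a fitted effect of over 60% in size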
In short: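 Human CYP2D6 (5 nM) with 30 uM Luciferin-ME EGE (at Km) in 100 mM KPO4, compound preincubated 10 min, then NADPH regeneration system for 60 min at room temperature. Luciferin read by luminescence; normalized to 1.43 uM quinidine.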

[11] = molecular target: Cytochrome P450 2C19 (Homo sapiens) (UniProt P33261); assay: qHTS Assay for Inhibitors and Substrates of Cytochrome P450 2C19 (AID 899); note: nearly all actives have a fitted effect of over 60% in size
In short: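 NADPH-dependent conversion of Luciferin-H EGE (10uM, at KM) by 5nM enzyme in 50mM KPO4, 60 min at 37C following 10 min compound preincubation. Stopped with luciferin detection buffer; luminescence read after 20 min.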

[12] = qHTS Assay for Identification of Small Molecule Agonists for Thrombopoietin (TPO) Signaling Pathway (AID 917)
In short: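 IL-3-dependent murine pro-B Ba/F3 cells, stably transfected with human TPO receptor and GpIIb-promoter luciferase, are incubated 24 hrs at 37 C with test compound and 26 pM TPO; luciferase signal is read after 10 min at room temperature.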

[13] = molecular target: Muscarinic acetylcholine receptor M1 (Rattus norvegicus) (UniProt P08482); assay: qHTS Assay for Antagonists of Acetylcholine Muscarinic M1 Receptor: Measurement of IP-One Response (AID 944); note: nearly all actives have a fitted effect of over 75% in size
In short: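 Steps: plate transfected CHO-M1 cells overnight; add test compound, 10 min; add carbachol (200 nM, EC80) in stimulation buffer with LiCl; incubate 30 min; add labelled IP1 tracer and anti-IP1 antibody in lysis buffer; read HTRF after 10 min.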

[14] = molecular target: Pyruvate kinase (Leishmania mexicana) (UniProt Q27686); assay: qHTS Validation Assay for Inhibitors of Leishmania Mexicana Pyruvate Kinase (AID 945)
In short: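 Read-out: luminescence from PKLight stop/detection reagent, data normalized to DMSO. Reaction: 0.2 nM E451W LmPYK, 0.5 mM PEP, 0.1 mM ADP, pH 7.2, 1 h room temperature.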

[15] = molecular target: Pyruvate kinase PKM (Homo sapiens) (UniProt P14618); assay: qHTS Assay for Activators of Human Muscle Pyruvate Kinase (AID 954; active = well fitted curve in the direction sought with a large enough effect, not every such curve was filed as active)
In short: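 Luminescence from a luciferase ATP-detection/stop reagent reported PKM2 activity. Reactions contained 0.1 nM purified human enzyme, 0.5 mM PEP, 0.1 mM ADP and 7 mM MgCl2 at pH 7.2, run 1 h at RT.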

[16] = molecular target: alpha-glucosidase (Oryza sativa, rice) (UniProt Q653V4); assay: Counterscreen for Glucocerebrosidase Inhibitors: qHTS Assay for Rice alpha-Glucosidase at pH 5.0 (AID 997)
In short: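 Rice alpha-glucosidase (4 nM final) with 400 uM 4-methylumbelliferyl-alpha-D-glucopyranoside in citrate buffer pH 5.0, 20 min at room temperature, stopped at pH 10; fluorescence 365/440 nm, compounds 0.7 nM–77 uM, AC50 from Hill fits.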

[17] = qHTS Assay for Lipid Storage Modulators (AID 1519; calls by dose curve); details: Drosophila S3 cells, BODIPY lipid droplet/cell ratio, laser cytometry, cells loaded with oleic acid; for activity change, negative = inhibition: at 57.5 µM (top of the series)
In short: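 Cells seeded at 5,000 per well were treated with compounds over a concentration series and loaded with oleic acid (400 uM, as added). Lipid droplet fluorescence (488 nm excitation, 500-530 nm channel) was read by laser-scanning cytometry and normalized to 20 uM Triacsin C.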

[18] = molecular target: DNA dC->dU-editing enzyme APOBEC-3G (Homo sapiens) (UniProt Q9HC16); assay: qHTS for inhibitors of Vif-A3G interactions: Validation (AID 588379)
In short: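 HeLa cells stably expressing Vif and A3G-eYFP, 700 cells/well, incubated overnight at 37 deg C, then exposed to compound overnight at 37 deg C. Inhibition of Vif-mediated degradation read as increased yellow fluorescence (Ex 488/Em 500-530) by laser-scanning cytometry.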

[19] = tested on: Zika virus NS2B-NS3 protease; assay: Primary screen GU AMC qHTS for Zika virus inhibitors (AID 1347154); note: nearly all actives have a fitted effect of over 70% in size; note: potency is the fitted concentration of half-maximal effect
In short: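 Unlinked Zika NS2B hydrophilic domain/NS3 protease domain noncovalent complex (25 nM final) in 10 mM Tris-HCl pH 8.0, 0.01% Tween 20, with AMC peptide substrate. Fluorescence (ex 340, em 450 nm) change over 15 min, room temperature; percent inhibition fitted to 4-parameter Hill equation.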

[20] = Primary qHTS for small molecule stabilizers of the endoplasmic reticulum resident proteome: Secreted ER Calcium Modulated Protein (SERCaMP) assay (AID 1508630)
In short: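 GLuc-SERCaMP-expressing SH-SY5Y cells, pretreated 16 h with compound, are challenged with thapsigargin to empty ER calcium stores; after 4 h, coelenterazine is added directly to the medium and luminescence is imaged.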

[21] = Stat Signaling Pathway (AID 446; active = well fitted curve in either direction with a large enough effect, not every such curve was filed as active;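 note: ME-180 cervical cancer cells given 40 pM IL-6 alongside compound; SIE-controlled beta-lactamase reporter measured as 460/530 nm FRET emission ratio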); details: ME-180 SIE beta-lactamase reporter, IL-6 stimulated, 5 h; at 38 µM (top of the series)
In short: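 ME-180 SIE-bla cells; overnight plating; cpd + IL-6 40 pM, 5 h, 37 C; LiveBLAzer 2.5 h RT; 460/530 nm emission ratio. Normalized to 300 pM IL-6 and 125 nM JAK inhibitor controls.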

[22] = molecular target: 3',5'-cyclic-AMP phosphodiesterase 4B (Homo sapiens) (UniProt Q07343); assay: qHTS Assay for Inhibitors of PDE-IV (AID 607; active = well fitted activation curve with a large enough effect in the main read-out, with a control signal flat, not every such curve was filed as active)
In short: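 ACTOne HEK293 cells carry a modified cAMP-gated CNG channel and express endogenous PDE4; plated 1000 cells/well, compounds up to 22.9 uM final. Membrane-potential dye fluorescence (ex 535/em 590) was read; parental cells received 10 uM forskolin + 100 uM RO 20-1724.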

[23] = qHTS Assay for Identification of Small Molecule Antagonists for NFkB Signaling Pathway (AID 895; active = well fitted inhibition curve with a large enough effect in the signal ratio, with a control signal flat, not every such curve was filed as active; the % refers to the signal ratio; note: potency is the fitted concentration of half-maximal effect)
In short: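 NFkB-bla ME-180 cervical carcinoma cells with beta-lactamase reporter under NFkB response element; compounds added, then TNF alpha at 10 pM final (EC50), 5 h at 37 C. LiveBLAzer substrate 2 h, room temperature; emission 460/530 nm at 405 nm excitation.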

[24] = molecular target: Ubiquitin carboxyl-terminal hydrolase 1 (Homo sapiens) (UniProt O94782); assay: Inhibitors of USP1/UAF1: Pilot qHTS (AID 504865);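 note: rhodamine fluorescence freed from ubiquitin-rhodamine substrate followed over time; top concentration of the series differs between compounds; nearly all actives have a fitted effect of over 35% in size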
In short: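 Enzyme-free wells gave the negative control, while test wells held 1nM USP1/UAF1 preincubated with compound for 15 min at room temperature. Ub-Rho at 150nM final started the reaction, and fluorescence at 480/540 nm was recorded kinetically.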

[25] = measured here: cell count channel max response
[26] = measured here: lipid channel max response

Sequence of 3',5'-cyclic-AMP phosphodiesterase 4B (Homo sapiens) (Q07343 whole entry, looked up): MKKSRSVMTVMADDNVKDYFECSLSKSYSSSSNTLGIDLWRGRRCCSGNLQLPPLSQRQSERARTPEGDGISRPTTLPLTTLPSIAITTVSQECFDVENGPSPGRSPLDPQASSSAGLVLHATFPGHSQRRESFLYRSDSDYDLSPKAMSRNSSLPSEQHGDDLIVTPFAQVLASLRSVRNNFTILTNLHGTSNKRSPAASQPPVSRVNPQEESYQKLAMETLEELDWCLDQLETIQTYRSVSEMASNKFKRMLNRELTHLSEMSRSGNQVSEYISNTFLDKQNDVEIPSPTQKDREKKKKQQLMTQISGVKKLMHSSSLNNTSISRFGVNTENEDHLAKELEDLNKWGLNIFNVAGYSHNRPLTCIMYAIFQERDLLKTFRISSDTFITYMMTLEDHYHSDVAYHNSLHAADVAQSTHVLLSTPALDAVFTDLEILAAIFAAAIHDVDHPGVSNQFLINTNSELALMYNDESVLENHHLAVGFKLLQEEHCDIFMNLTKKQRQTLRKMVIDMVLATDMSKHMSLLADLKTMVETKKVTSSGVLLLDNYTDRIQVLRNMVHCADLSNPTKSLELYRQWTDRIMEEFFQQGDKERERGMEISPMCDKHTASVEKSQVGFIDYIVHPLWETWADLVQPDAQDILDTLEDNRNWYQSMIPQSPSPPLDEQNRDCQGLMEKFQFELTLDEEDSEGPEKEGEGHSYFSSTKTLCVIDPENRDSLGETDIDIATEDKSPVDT
Sequence of DNA dC->dU-editing enzyme APOBEC-3G (Homo sapiens) (Q9HC16 whole entry, looked up): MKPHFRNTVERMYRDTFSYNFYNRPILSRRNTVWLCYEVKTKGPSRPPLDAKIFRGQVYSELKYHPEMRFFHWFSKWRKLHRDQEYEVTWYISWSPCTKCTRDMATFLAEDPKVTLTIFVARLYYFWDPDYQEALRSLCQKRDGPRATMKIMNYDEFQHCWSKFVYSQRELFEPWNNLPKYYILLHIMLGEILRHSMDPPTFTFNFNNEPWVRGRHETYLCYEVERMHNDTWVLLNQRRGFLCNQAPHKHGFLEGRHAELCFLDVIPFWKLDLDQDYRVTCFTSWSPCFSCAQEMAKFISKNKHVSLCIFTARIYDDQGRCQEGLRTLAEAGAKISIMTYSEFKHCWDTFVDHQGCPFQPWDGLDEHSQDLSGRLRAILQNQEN
Sequence of Cytochrome P450 1A2 (Homo sapiens) (P05177 whole entry, looked up): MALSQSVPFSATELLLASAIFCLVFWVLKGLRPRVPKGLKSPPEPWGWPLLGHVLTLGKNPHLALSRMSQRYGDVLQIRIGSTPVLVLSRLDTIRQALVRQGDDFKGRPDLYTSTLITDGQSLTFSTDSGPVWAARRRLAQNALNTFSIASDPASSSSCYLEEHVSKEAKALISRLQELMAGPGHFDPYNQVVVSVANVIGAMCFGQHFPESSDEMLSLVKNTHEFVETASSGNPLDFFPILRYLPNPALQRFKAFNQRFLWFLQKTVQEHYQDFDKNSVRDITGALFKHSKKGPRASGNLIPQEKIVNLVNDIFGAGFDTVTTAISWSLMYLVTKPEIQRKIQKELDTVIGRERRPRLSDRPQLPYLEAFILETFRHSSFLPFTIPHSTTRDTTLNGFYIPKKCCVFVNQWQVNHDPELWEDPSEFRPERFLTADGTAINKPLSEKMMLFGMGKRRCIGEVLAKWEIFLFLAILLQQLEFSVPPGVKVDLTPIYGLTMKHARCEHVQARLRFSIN
Sequence of Glucocorticoid receptor (Homo sapiens) (P04150 whole entry, looked up, the tested form may be a part): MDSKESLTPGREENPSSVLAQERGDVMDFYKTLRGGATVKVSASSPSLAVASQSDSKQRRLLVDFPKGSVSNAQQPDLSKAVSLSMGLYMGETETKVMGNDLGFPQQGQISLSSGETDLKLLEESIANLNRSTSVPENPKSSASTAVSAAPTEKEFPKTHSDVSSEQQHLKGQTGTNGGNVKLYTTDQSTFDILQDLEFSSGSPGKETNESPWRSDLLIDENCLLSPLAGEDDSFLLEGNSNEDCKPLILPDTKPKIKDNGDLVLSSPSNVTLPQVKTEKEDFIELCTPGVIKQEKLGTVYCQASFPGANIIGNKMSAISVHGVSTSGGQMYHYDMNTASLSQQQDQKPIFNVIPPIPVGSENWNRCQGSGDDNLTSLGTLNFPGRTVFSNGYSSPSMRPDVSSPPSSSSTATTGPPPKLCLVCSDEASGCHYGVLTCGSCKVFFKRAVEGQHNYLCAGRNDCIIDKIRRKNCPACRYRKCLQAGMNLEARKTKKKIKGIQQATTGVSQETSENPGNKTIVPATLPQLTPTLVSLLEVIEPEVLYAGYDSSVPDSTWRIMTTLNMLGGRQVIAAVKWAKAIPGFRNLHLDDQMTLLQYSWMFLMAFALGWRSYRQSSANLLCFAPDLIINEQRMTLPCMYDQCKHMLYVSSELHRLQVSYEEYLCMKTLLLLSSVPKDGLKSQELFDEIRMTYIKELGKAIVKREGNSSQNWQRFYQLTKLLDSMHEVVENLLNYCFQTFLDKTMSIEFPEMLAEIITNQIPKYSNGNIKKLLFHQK
Sequence of Pyruvate kinase PKM (Homo sapiens) (P14618 whole entry, looked up): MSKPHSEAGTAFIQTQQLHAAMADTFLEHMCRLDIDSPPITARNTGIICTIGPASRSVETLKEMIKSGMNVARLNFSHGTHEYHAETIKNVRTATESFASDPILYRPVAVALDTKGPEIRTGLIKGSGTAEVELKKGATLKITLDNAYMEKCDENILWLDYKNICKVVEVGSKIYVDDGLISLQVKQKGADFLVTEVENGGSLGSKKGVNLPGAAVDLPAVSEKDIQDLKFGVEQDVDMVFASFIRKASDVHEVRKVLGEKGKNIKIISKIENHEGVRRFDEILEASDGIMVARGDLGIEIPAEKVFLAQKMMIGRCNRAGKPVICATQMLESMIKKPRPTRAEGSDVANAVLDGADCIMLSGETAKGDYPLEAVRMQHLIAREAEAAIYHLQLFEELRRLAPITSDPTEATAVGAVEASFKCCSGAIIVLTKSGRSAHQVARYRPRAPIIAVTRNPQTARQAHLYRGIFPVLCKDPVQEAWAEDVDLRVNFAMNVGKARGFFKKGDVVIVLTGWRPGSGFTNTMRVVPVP
Sequence of Ubiquitin carboxyl-terminal hydrolase 1 (Homo sapiens) (O94782 whole entry, looked up): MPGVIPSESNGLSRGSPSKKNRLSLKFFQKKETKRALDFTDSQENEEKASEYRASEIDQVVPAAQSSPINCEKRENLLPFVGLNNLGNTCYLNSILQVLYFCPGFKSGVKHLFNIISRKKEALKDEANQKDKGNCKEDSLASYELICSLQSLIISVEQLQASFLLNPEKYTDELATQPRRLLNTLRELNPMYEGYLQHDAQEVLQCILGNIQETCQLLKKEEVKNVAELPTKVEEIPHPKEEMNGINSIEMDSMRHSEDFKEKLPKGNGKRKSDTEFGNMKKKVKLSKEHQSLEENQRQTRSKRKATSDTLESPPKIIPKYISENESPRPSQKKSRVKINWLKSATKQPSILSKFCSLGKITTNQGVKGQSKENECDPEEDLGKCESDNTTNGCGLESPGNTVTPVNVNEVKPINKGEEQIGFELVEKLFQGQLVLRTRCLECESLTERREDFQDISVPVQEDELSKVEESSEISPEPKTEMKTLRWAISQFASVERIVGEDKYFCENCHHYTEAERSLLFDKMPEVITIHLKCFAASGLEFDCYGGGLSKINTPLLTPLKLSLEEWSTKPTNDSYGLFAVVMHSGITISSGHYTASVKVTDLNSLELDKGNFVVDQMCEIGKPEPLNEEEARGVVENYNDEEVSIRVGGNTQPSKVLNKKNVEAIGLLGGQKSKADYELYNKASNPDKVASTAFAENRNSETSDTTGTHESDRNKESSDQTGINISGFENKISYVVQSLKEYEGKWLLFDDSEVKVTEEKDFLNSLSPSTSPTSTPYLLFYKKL
Sequence of Cytochrome P450 2C19 (Homo sapiens) (P33261 whole entry, looked up): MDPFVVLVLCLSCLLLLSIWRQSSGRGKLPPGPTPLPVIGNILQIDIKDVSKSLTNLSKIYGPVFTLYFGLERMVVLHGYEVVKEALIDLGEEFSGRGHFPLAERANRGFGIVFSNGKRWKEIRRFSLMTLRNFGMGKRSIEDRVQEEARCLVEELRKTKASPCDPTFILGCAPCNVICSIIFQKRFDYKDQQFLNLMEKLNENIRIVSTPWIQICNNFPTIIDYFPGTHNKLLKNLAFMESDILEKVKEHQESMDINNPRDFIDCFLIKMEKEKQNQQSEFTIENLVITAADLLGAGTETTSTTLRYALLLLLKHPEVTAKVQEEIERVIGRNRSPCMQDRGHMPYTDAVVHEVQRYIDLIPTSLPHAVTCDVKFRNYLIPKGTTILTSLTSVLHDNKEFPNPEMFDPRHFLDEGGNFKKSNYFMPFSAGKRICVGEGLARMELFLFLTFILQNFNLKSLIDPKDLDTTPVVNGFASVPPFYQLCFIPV
Sequence of Guanine nucleotide-binding protein G(i) subunit alpha-1 (Homo sapiens) (P63096 whole entry, looked up): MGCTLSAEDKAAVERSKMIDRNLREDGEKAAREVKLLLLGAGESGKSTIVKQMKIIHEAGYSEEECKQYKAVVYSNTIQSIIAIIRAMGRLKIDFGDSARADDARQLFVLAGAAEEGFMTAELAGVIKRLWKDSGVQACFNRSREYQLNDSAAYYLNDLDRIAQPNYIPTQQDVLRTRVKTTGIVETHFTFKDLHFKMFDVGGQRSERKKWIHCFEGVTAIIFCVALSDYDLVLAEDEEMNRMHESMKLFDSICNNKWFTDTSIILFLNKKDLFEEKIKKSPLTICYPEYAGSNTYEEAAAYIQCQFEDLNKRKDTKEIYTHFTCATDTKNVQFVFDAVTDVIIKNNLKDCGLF

For NC[C@](O)(CS(=O)(=O)O)c1ccc(Cl)cc1, the activity change, negative = inhibition [1] was 6.15% (inactive), the Potency [2] was “inactive and 31.6 µM (active)” and the activity change, negative = inhibition [3] was -5.4% (inactive). For the same molecule, the Potency [4] was > 46 µM (inactive), the Potency [5] was > 46 µM (inactive) and the Potency [6] was “inactive”. The outcome [7] was “inactive”, the Potency [8] was “inactive” and the Potency [9] was “inactive”. For the same molecule, the Potency [10] was “inactive”, the Potency [11] was “inactive” and the Potency [12] was “inactive”. The Potency [13] was “inactive”, the Potency [14] was “inactive” and the outcome [15] was “inactive”. For the same molecule, the outcome [16] was “inactive”, the activity change, negative = inhibition [17] was -5.03% (inactive) and the max response [17, 25] was 11.5%. For the same molecule, the max response [17, 26] was 9.5%, the Potency [18] was “inactive” and the Potency [19] was “inactive”. For the same molecule, the Potency [20] was “inactive”.

With C[C@@H]1C[C@@H]2[C@H]3CCC4=CC(=O)C=C[C@]4(C)[C@]3(F)[C@@H](O)C[C@@]2(C)[C@@]1(O)C(=O)CO the activity change, negative = inhibition [1] was -8.71% (inactive), the Potency [2] was “inactive” and the activity change, negative = inhibition [3] was 7.2% (inactive). For the same molecule, the activity, negative = inhibition [21] was -19.7% (inactive), the Potency [22] was “inactive” and the Potency [23] was 0.01 µM (active). For the same molecule, the Potency [12] was “inactive”, the outcome [15] was “inactive” and the outcome [16] was “inactive”. For the same molecule, the activity change, negative = inhibition [17] was -3.85% (inactive), the max response [17, 25] was 8.23% and the max response [17, 26] was 2.65%. For the same molecule, the Potency [18] was “inactive”, the Potency [19] was “inactive” and the Potency [20] was “inactive”.

For C[C@H](NC[C@H](O)CP(=O)(O)Cc1ccccc1)c1ccc(Cl)c(Cl)c1, the Potency [2] was “inactive”, the Potency [4] was > 46 µM (inactive) and the Potency [5] was > 46 µM (inactive). The Potency [6] was “inactive”, the activity change, negative = inhibition [17] was 2.58% (inactive) and the max response [17, 25] was 0.952%. The max response [17, 26] was 5.21%, the Potency [24] was “inactive” and the Potency [18] was “inactive”. The Potency [19] was “inactive” and the Potency [20] was “inactive”.

For N[C@H](C(=O)O)c1ccc(C(=O)O)c(O)c1, the Potency [2] was “inactive”, the Potency [4] was > 46 µM (inactive) and the Potency [5] was > 46 µM (inactive). For the same molecule, the Potency [6] was “inactive”, the Potency [22] was “inactive” and the activity change, negative = inhibition [17] was 2.68% (inactive). For the same molecule, the max response [17, 25] was -19.5%, the max response [17, 26] was -17.3% and the Potency [24] was “inactive”. For the same molecule, the Potency [18] was “inactive”, the Potency [19] was 26.7 µM (active) and the Potency [20] was “inactive”.
